# Results taken from PubChem BioAssay (NCI).
# This is part of a sample that, as a whole, favours compounds with a hit. Of some 79,000 tested, about 15% had one in any assay. Unmarked numbers belong to inactive results. Active and inactive are the calls of the source. Cut-off read from the data, not from the text of the source: active = growth inhibition above about 70%; inactive = the rest.
# Legend:
# [1] = NCI Yeast Anticancer Drug Screen. Data for the wt1 strain (AID 149);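 note: 0% = growth of vehicle-treated wt1 cultures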; settings: S. cerevisiae wt1 strain (SPY 50644) growth inhibition, active compounds read high
# Method in brief: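 Measured: growth of wt1 yeast under compound versus vehicle treatment, reported as inhibition.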
# [2] = NCI Yeast Anticancer Drug Screen. Data for the rad50EPP+ strain (AID 151);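 note: 0% = growth of vehicle-treated control cultures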; settings: S. cerevisiae rad50 mutant strain, active compounds read high
# Method in brief: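 Measured: growth inhibition of rad50EPP+ yeast. Reference: vehicle-treated controls. Screen uses strains with defined genetic alterations in DNA damage repair or cell cycle control.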
# [3] = NCI Yeast Anticancer Drug Screen. Data for the mgt1 strain (AID 153); settings: S. cerevisiae mgt1 mutant growth inhibition, active compounds read high
# Method in brief: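 Compounds were applied to mgt1 mutant yeast, and growth was then compared against vehicle-treated control cultures to give percent inhibition.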
# [4] = NCI Yeast Anticancer Drug Screen. Data for the rad50 strain (AID 155);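 note: 0% = growth of vehicle-only cultures of the same strain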; settings: S. cerevisiae rad50 strain growth inhibition, active compounds read high
# Method in brief: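 Growth of the mutant yeast was measured after compound exposure and referenced to vehicle-treated cultures.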
# [5] = NCI Yeast Anticancer Drug Screen. Data for the mec2-1 strain (AID 157); settings: S. cerevisiae mec2-1 strain, active compounds read high
# Method in brief: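 Compounds were applied to mec2-1 yeast cells. Their growth was then compared with that of vehicle-treated cultures to give growth inhibition.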
# [6] = NCI Yeast Anticancer Drug Screen. Data for the rad14 strain (AID 159);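 note: 0% = growth of vehicle-treated control cultures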; settings: S. cerevisiae rad14 strain growth inhibition, active compounds read high
# Method in brief: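 Here, inhibition of yeast growth was measured after compound exposure, using a strain with a genetic defect in DNA damage repair and vehicle-treated cultures as the reference.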
# [7] = NCI Yeast Anticancer Drug Screen. Data for the sgs1 mgt1 strain (AID 161);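 note: 0% = growth of cultures given vehicle only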; settings: S. cerevisiae sgs1 mgt1 strain, active compounds read high
# Method in brief: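 Compounds are added to genetically altered yeast, and growth is compared with cultures given vehicle alone to give percent inhibition.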
# [8] = NCI Yeast Anticancer Drug Screen. Data for the CLN2oe strain (AID 163);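 note: 0% = growth of vehicle-only control cultures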; settings: S. cerevisiae CLN2oe strain, active compounds read high
# Method in brief: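 Cells of an engineered yeast line with disturbed cell-cycle regulation are treated with compound. Inhibition of growth is then calculated relative to the vehicle-treated reference.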
# [9] = NCI Yeast Anticancer Drug Screen. Data for the cln2 rad14 strain (AID 165);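 note: 0% = growth equal to vehicle treated cultures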; settings: S. cerevisiae cln2 rad14 strain, active compounds read high
# Method in brief: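 Strain: cln2 rad14 yeast, altered in cell cycle control and DNA damage repair. Read-out: growth inhibition vs vehicle.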
# [10] = NCI Yeast Anticancer Drug Screen. Data for the bub3 strain (AID 167); settings: S. cerevisiae bub3 mutant strain, active compounds read high
# Method in brief: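 Whole-cell yeast assay. The mutant strain was incubated with compounds, and growth inhibition was determined by comparison with vehicle-treated cells.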
# [11] = NCI Yeast Anticancer Drug Screen. Data for the mlh1 strain (AID 171);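 note: 0% = growth of vehicle-treated control cultures of the same strain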; settings: S. cerevisiae mlh1 strain growth inhibition, active compounds read high
# Method in brief: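 Test agents were incubated with yeast bearing a defined DNA damage repair or cell cycle control alteration; values are growth inhibition normalised to vehicle-treated cultures.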
# [12] = NCI Yeast Anticancer Drug Screen. Data for the sgs1 strain (AID 173);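 note: 0% = growth of vehicle-only control cultures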; settings: S. cerevisiae sgs1 mutant, active compounds read high
# Method in brief: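 Strain with an altered DNA repair or cell cycle pathway exposed to compound. Growth then measured. Value = inhibition versus vehicle control.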
# [13] = NCI Yeast Anticancer Drug Screen. Data for the mlh1 rad18 strain (AID 175); settings: S. cerevisiae mlh1 rad18 strain growth inhibition, active compounds read high
# Method in brief: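 A repair-deficient yeast strain is exposed to test compound, and growth is scored relative to vehicle-treated controls.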
# [14] = NCI Yeast Anticancer Drug Screen. Data for the rad18 strain (AID 177); settings: S. cerevisiae rad18 mutant growth inhibition, active compounds read high
# Method in brief: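 DNA-repair-defective yeast; compound treatment; growth inhibition scored against vehicle.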
# [15] = NCI Yeast Anticancer Drug Screen. Data for the wt2 strain (AID 169);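 note: 0% = growth of vehicle-treated yeast cultures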; settings: S. cerevisiae wt2 strain growth inhibition, active compounds read high
# Method in brief: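 Growth of compound-treated yeast is measured and expressed as inhibition relative to vehicle-only controls.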
# [16] = at 5.0 µM (retest, dose inferred, filed as 0.5)
# [17] = at 50.0 µM (retest, dose inferred, filed as 5.0)
smiles,measurement,setting,value
O=C1OC(/C=C/c2ccccc2)Sc2ccccc21 (stereo not drawn),growth inhibition,[1]; at 1.2 µM,-3%
same,growth inhibition,[1]; at 3.7 µM,0%
same,growth inhibition,[1]; at 11.0 µM,1%
same,growth inhibition,[1]; at 33.0 µM,2%
same,growth inhibition,[1]; at 100.0 µM,8%
same,growth inhibition,[2]; at 1.2 µM,5%
same,growth inhibition,[2]; at 3.7 µM,5%
same,growth inhibition,[2]; at 11.0 µM,13%
same,growth inhibition,[2]; at 33.0 µM,18%
same,growth inhibition,[2]; at 100.0 µM,23%
same,growth inhibition,[3]; at 1.2 µM,-1%
same,growth inhibition,[3]; at 3.7 µM,2%
same,growth inhibition,[3]; at 11.0 µM,4%
same,growth inhibition,[3]; at 33.0 µM,10%
same,growth inhibition,[3]; at 100.0 µM,44%
same,growth inhibition,[4]; at 1.2 µM,3%
same,growth inhibition,[4]; at 3.7 µM,4%
same,growth inhibition,[4]; [16],-16%
same,growth inhibition,[4]; at 11.0 µM,10%
same,growth inhibition,[4]; at 33.0 µM,14%
same,growth inhibition,[4]; [17],1%
same,growth inhibition,[4]; at 50.0 µM,-0.5%
same,growth inhibition,[4]; at 100.0 µM,27%
same,growth inhibition,[5]; at 1.2 µM,-3%
same,growth inhibition,[5]; at 3.7 µM,-3%
same,growth inhibition,[5]; [16],10%
same,growth inhibition,[5]; at 11.0 µM,0%
same,growth inhibition,[5]; at 33.0 µM,10%
same,growth inhibition,[5]; [17],8%
same,growth inhibition,[5]; at 50.0 µM,29.8%
same,growth inhibition,[5]; at 100.0 µM,24%
same,growth inhibition,[6]; at 1.2 µM,1%
same,growth inhibition,[6]; at 3.7 µM,0%
same,growth inhibition,[6]; at 11.0 µM,4%
same,growth inhibition,[6]; at 33.0 µM,12%
same,growth inhibition,[6]; at 100.0 µM,23%
same,growth inhibition,[7]; [16],3%
same,growth inhibition,[7]; [17],7%
same,growth inhibition,[7]; at 50.0 µM,30.9%
same,growth inhibition,[8]; at 1.2 µM,0%
same,growth inhibition,[8]; at 3.7 µM,2%
same,growth inhibition,[8]; at 11.0 µM,-1%
same,growth inhibition,[8]; at 33.0 µM,3%
same,growth inhibition,[8]; at 100.0 µM,17%
same,growth inhibition,[9]; [16],-34%
same,growth inhibition,[9]; [17],-47%
same,growth inhibition,[9]; at 50.0 µM,-26.9%
same,growth inhibition,[10]; at 1.2 µM,5%
same,growth inhibition,[10]; at 3.7 µM,11%
same,growth inhibition,[10]; [16],7%
same,growth inhibition,[10]; at 11.0 µM,33%
same,growth inhibition,[10]; at 33.0 µM,46%
same,growth inhibition,[10]; [17],50%
same,growth inhibition,[10]; at 50.0 µM,89.3% (active)
same,growth inhibition,[10]; at 100.0 µM,62%
same,growth inhibition,[11]; at 1.2 µM,1%
same,growth inhibition,[11]; at 3.7 µM,3%
same,growth inhibition,[11]; at 11.0 µM,7%
same,growth inhibition,[11]; at 33.0 µM,12%
same,growth inhibition,[11]; at 100.0 µM,26%
same,growth inhibition,[12]; at 1.2 µM,0%
same,growth inhibition,[12]; at 3.7 µM,2%
same,growth inhibition,[12]; at 11.0 µM,6%
same,growth inhibition,[12]; at 33.0 µM,12%
same,growth inhibition,[12]; at 100.0 µM,25%
same,growth inhibition,[13]; [16],11%
same,growth inhibition,[13]; [17],27%
same,growth inhibition,[13]; at 50.0 µM,32.9%
same,growth inhibition,[14]; at 1.2 µM,1%
same,growth inhibition,[14]; at 3.7 µM,4%
same,growth inhibition,[14]; at 11.0 µM,7%
same,growth inhibition,[14]; at 33.0 µM,19%
same,growth inhibition,[14]; at 100.0 µM,43%
Cc1cccc[c]1[Sn]([Cl])([S]/C(C#N)=N/N=C/c1ccc(N(C)C)cc1)[c]1ccccc1C,growth inhibition,[1]; at 1.2 µM,-4%
same,growth inhibition,[1]; at 3.7 µM,-3%
same,growth inhibition,[1]; at 11.0 µM,-8%
same,growth inhibition,[1]; at 33.0 µM,35%
same,growth inhibition,[1]; at 100.0 µM,48%
same,growth inhibition,[2]; at 1.2 µM,0%
same,growth inhibition,[2]; at 3.7 µM,-1%
same,growth inhibition,[2]; at 11.0 µM,0%
same,growth inhibition,[2]; at 33.0 µM,12%
same,growth inhibition,[2]; at 100.0 µM,13%
same,growth inhibition,[3]; at 1.2 µM,-3%
same,growth inhibition,[3]; at 3.7 µM,-6%
same,growth inhibition,[3]; at 11.0 µM,-8%
same,growth inhibition,[3]; at 33.0 µM,37%
same,growth inhibition,[3]; at 100.0 µM,91% (active)
same,growth inhibition,[4]; at 1.2 µM,-3%
same,growth inhibition,[4]; at 3.7 µM,-1%
same,growth inhibition,[4]; [16],40%
same,growth inhibition,[4]; at 11.0 µM,12%
same,growth inhibition,[4]; at 33.0 µM,67%
same,growth inhibition,[4]; [17],89% (active)
same,growth inhibition,[4]; at 50.0 µM,97.4% (active)
same,growth inhibition,[4]; at 100.0 µM,94% (active)
same,growth inhibition,[6]; at 1.2 µM,-1%
same,growth inhibition,[6]; at 3.7 µM,3%
same,growth inhibition,[6]; at 11.0 µM,11%
same,growth inhibition,[6]; at 33.0 µM,58%
same,growth inhibition,[6]; at 100.0 µM,93% (active)
same,growth inhibition,[7]; [16],37%
same,growth inhibition,[7]; [17],92% (active)
same,growth inhibition,[7]; at 50.0 µM,98.3% (active)
same,growth inhibition,[8]; at 1.2 µM,0%
same,growth inhibition,[8]; at 3.7 µM,0%
same,growth inhibition,[8]; at 11.0 µM,2%
same,growth inhibition,[8]; at 33.0 µM,53%
same,growth inhibition,[8]; at 100.0 µM,94% (active)
same,growth inhibition,[9]; [16],25%
same,growth inhibition,[9]; [17],89% (active)
same,growth inhibition,[9]; at 50.0 µM,97.1% (active)
same,growth inhibition,[10]; at 1.2 µM,-8%
same,growth inhibition,[10]; at 3.7 µM,-6%
same,growth inhibition,[10]; [16],34%
same,growth inhibition,[10]; at 11.0 µM,0%
same,growth inhibition,[10]; at 33.0 µM,46%
same,growth inhibition,[10]; [17],92% (active)
same,growth inhibition,[10]; at 50.0 µM,97.2% (active)
same,growth inhibition,[10]; at 100.0 µM,89% (active)
same,growth inhibition,[15]; at 1.2 µM,-1%
same,growth inhibition,[15]; at 3.7 µM,-2%
same,growth inhibition,[15]; at 11.0 µM,-6%
same,growth inhibition,[15]; at 33.0 µM,32%
same,growth inhibition,[15]; at 100.0 µM,89% (active)
same,growth inhibition,[11]; at 1.2 µM,3%
same,growth inhibition,[11]; at 3.7 µM,-5%
same,growth inhibition,[11]; at 11.0 µM,-4%
same,growth inhibition,[11]; at 33.0 µM,35%
same,growth inhibition,[11]; at 100.0 µM,90% (active)
same,growth inhibition,[12]; at 1.2 µM,-1%
same,growth inhibition,[12]; at 3.7 µM,-3%
same,growth inhibition,[12]; at 11.0 µM,-1%
same,growth inhibition,[12]; at 33.0 µM,66%
same,growth inhibition,[12]; at 100.0 µM,94% (active)
same,growth inhibition,[13]; [16],47%
same,growth inhibition,[13]; [17],86% (active)
same,growth inhibition,[13]; at 50.0 µM,98.4% (active)
same,growth inhibition,[14]; at 1.2 µM,0%
same,growth inhibition,[14]; at 3.7 µM,-2%
same,growth inhibition,[14]; at 11.0 µM,10%
same,growth inhibition,[14]; at 33.0 µM,61%
same,growth inhibition,[14]; at 100.0 µM,92% (active)
